Results with a measured potency or affinity are listed apart. The source made the active and inactive calls. No rule for the calls is given here.
Assay: growth inhibition of PfATP4-mutant resistant parasites – NITD609-resistant line, SYBR Green, dry powder, dose response (AID 1159571)
Conditions: P. falciparum ATP4 D1247Y mutant growth; series mostly up to 19.5 µM

Q: Which outcome does the source give for `O=C(NC[C@@H]1CC[C@H]2[C@H](CN2Cc2cc(-c3ccccc3)on2)O1)c1ccc2c(c1)OCO2` here?
A: Its outcome is “inactive”.

Q: Which outcome does the source give for `C[C@@H]1CN([C@H](C)CO)C(=O)c2cccc(NC(=O)c3ccc(-c4nccs4)cc3)c2O[C@H]1CN(C)Cc1ccc(C(F)(F)F)cc1` here?
A: Its outcome is “inactive”.

Q: Which outcome does the source give for `Cc1ccccc1-c1ccccc1[C@H]1[C@@H](C#N)N(C(=O)c2ccccc2)[C@@H]1CO` here?
A: The outcome was “inactive”.

Q: With `COc1ccc(S(=O)(=O)Nc2ccc3c(c2)CC(=O)N([C@@H](C)CO)C[C@H](C)[C@H](CN(C)S(=O)(=O)c2ccc(OC)cc2)O3)cc1` as the compound, how does the outcome read?
A: Its outcome is “inactive”.

Q: Which outcome does the source give for `COc1cccc(C#Cc2ccc([C@H]3[C@@H](CO)N(C(=O)c4ccccn4)[C@H]3C#N)cc2)c1` here?
A: Its outcome is “inactive”.

Reference: PubChem BioAssay AID1159571 (Broad Institute, 2015)
